PubChem BioAssay
The source made the active and inactive calls.

Legend:
[1] = E. coli DRC41 culture turbidity changes, primary screen, E. coli filamentation inducer project, strain DRC41, OD650, 48 h (AID 1152);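 note: E. coli MC1000 strain DRC41 lacking acrAB efflux pump and sulA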; conditions: E. coli DRC41 (acrAB sulA), higher = more signal, called active from +8 up or from −8 down
[2] = small-molecule binders of probe aLefty1, primary screen, biochemical, small-molecule microarray, 635/667 nm fluorescence (AID 1153); conditions: higher = more signal;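 note: score merges spot fluorescence with signal-to-noise ratio from the scanned slide images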
[3] = PSAC antagonists in infected red cells, primary screen, cell-based, P. falciparum Indochina, OD700, 1 h (AID 1154); conditions: P. falciparum Indochina infected RBC osmotic lysis, higher = more signal, called active from +8 up or from −8 down
[4] = PSAC antagonists in infected red cells, primary screen, cell-based, P. falciparum Indochina, OD700, 2 h (AID 1155);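 note: lysis reports solute entry through the parasite surface anion channel PSAC; channel blockers reduce lysis of infected cells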; conditions: P. falciparum Indochina infected erythrocytes, osmotic lysis OD700; higher = more signal, called active from +8 up or from −8 down
[5] = osmotic lysis modulators in infected erythrocytes, primary screen, PSAC antagonist project, cell-based, P. falciparum Indochina, OD700, 3 h (AID 1156); conditions: higher = more signal, called active from +8 up or from −8 down
[6] = PSAC antagonists in infected red cells, primary screen, cell-based, P. falciparum Indochina, OD700, 18 h (AID 1157); conditions: P. falciparum Indochina infected erythrocytes, osmotic lysis OD700, 18 h; higher = more signal, called active from +8 up or from −8 down
[7] = modulators of S6 phosphorylation in cells, primary screen, cell-based, A549, cytoblot, luminescence, serum-stimulated (AID 1158); conditions: A549 phospho-S6 cytoblot, 5 h, higher = more signal;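 note: serum-stimulated A549 lung adenocarcinoma cells; signal is phosphorylated S6 detected by cytoblot immunostaining with HRP secondary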
[8] = target: NADPH oxidase 2 (Homo sapiens) (UniProt P04839); assay: NOX2-dependent H2O2 signal modulators, primary screen, NOX inhibitor project, cell-based, HEK293-NOX2, PMA-stimulated, Amplex Red fluorescence (AID 1159); conditions: 45 min, higher = more signal, called active from +8 up or from −8 down; note: test concentration not given here
Sequence of NADPH oxidase 2 (Homo sapiens) (P04839 whole entry, looked up): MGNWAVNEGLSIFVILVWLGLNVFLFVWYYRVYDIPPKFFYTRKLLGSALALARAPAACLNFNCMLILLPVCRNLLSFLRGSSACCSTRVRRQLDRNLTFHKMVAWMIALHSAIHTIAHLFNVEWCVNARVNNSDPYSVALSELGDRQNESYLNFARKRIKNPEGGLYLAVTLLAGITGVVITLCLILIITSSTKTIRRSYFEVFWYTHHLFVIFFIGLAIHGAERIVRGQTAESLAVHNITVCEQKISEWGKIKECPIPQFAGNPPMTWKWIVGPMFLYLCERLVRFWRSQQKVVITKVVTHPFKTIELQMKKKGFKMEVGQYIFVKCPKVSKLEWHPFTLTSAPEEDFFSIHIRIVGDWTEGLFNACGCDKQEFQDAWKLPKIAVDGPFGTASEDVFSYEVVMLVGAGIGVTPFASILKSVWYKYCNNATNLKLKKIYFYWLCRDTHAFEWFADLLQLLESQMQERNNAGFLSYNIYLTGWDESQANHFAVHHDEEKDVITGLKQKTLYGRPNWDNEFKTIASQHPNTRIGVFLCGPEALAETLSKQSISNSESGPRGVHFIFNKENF

[9] = target: NADPH oxidase 4 (Homo sapiens) (UniProt Q9NPH5); assay: NOX4-dependent H2O2 signal modulators, primary screen, NOX inhibitor project, cell-based, HEK293-NOX4, tetracycline-induced, Amplex Red fluorescence (AID 1160); conditions: 45 min, higher = more signal, called active from +8 up or from −8 down
Sequence of NADPH oxidase 4 (Homo sapiens) (Q9NPH5 whole entry, looked up): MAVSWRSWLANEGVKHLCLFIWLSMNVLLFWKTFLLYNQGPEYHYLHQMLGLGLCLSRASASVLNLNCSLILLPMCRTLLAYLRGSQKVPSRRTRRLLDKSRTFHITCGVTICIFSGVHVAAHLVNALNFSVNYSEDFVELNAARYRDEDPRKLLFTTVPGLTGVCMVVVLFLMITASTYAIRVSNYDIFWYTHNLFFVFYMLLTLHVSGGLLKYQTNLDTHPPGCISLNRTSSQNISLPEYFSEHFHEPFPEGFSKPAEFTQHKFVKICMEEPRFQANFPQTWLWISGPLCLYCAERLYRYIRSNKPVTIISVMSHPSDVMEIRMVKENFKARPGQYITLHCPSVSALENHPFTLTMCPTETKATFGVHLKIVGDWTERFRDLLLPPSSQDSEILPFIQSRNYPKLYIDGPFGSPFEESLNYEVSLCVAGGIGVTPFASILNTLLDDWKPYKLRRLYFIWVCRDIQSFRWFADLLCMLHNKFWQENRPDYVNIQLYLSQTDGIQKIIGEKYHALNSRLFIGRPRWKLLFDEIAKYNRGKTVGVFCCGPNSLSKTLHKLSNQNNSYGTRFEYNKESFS

[10] = target: NADPH oxidase 5 (Homo sapiens) (UniProt Q96PH1); assay: NOX5-dependent H2O2 signal modulators, primary screen, NOX inhibitor project, cell-based, HEK293-NOX5, Amplex Red fluorescence (AID 1161); conditions: HEK293-NOX5, ionomycin, 45 min, higher = more signal
Sequence of NADPH oxidase 5 (Homo sapiens) (Q96PH1 whole entry, looked up): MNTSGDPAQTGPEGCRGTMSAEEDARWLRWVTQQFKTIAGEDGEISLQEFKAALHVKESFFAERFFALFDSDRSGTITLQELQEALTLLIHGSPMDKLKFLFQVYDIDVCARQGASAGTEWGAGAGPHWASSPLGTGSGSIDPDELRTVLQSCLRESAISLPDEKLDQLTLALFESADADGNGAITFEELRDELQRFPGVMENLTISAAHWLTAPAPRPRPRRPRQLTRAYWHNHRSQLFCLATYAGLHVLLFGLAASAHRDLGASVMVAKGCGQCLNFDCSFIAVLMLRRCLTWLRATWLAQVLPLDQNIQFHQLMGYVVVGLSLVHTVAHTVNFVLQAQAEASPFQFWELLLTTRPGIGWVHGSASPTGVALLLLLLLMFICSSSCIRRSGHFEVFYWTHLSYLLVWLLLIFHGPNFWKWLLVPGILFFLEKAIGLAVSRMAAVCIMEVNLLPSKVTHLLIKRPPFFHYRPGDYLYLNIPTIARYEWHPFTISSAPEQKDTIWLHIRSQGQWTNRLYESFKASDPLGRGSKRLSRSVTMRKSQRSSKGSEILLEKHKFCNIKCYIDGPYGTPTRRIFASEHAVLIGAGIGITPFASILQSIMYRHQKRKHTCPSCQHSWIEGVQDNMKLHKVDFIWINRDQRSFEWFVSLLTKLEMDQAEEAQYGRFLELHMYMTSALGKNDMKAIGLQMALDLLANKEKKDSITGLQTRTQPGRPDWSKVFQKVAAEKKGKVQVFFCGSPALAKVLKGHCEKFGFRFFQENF

[11] = A549 cell viability effects, profiling panel, calcein-AM fluorescence, 48 h, basal (AID 1162); conditions: higher = more signal; note: test concentration not given here
[12] = adipocyte viability effects, profiling panel, cell-based, 3T3-L1 adipocytes, calcein-AM fluorescence, 48 h, basal (AID 1163); conditions: 3T3-L1 adipocytes viability, higher = more signal; note: test concentration not given here
[13] = HepG2 cell viability effects, profiling panel, calcein-AM fluorescence, 48 h, basal (AID 1164); conditions: higher = more signal; note: test concentration not given here
[14] = MM1S cell viability effects, profiling panel, calcein-AM fluorescence, 48 h, basal (AID 1165); conditions: higher = more signal;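 note: viability of MM1S multiple myeloma cells under basal unstimulated conditions; test concentration not given here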
[15] = basal RPMI8226 viability, no added stimulus, profiling panel, cell-based, calcein-AM fluorescence, 48 h, PK04 Diversity Set (AID 1166); conditions: RPMI8226 myeloma viability, higher = more signal;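 note: cells grown under basal conditions without added stimulus; test concentration not given here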
[16] = basal HepG2 mitochondrial membrane potential changes, profiling panel, cell-based, JC-1 fluorescence, 24 h, 100 nL compound (AID 1167); conditions: higher = more signal; note: test concentration not given here
[17] = basal 3T3-L1 adipocyte mitochondrial potential changes, profiling panel, cell-based, JC-1 fluorescence, 3T3-L1 adipocytes, 24 h, 100 nL compound (AID 1168); conditions: JC-1 mitochondrial fluorescence, higher = more signal, called active from +8 up or from −8 down; note: test concentration not given here
[18] = basal RPMI8226 mitochondrial membrane potential changes, profiling panel, cell-based, JC-1 fluorescence, 24 h, 100 nL compound (AID 1169); conditions: RPMI8226 myeloma, JC-1 mitochondrial potential fluorescence, higher = more signal; note: test concentration not given here
[19] = basal MM1S mitochondrial membrane potential changes, profiling panel, cell-based, JC-1 fluorescence, 24 h, 100 nL compound (AID 1170); conditions: higher = more signal; note: test concentration not given here
[20] = A549 lung cancer cell viability effects, profiling panel, resazurin fluorescence, 24 h, PK04 Diversity Set (AID 1171); conditions: higher = more signal, called active from +8 up or from −8 down; note: test concentration not given here

## COc1ccc(CC[C@H](O)c2cccc(OCC(=O)OC(C)(C)C)c2)cc1
[1]
  z-score: -0.636 (inactive)
[2]
  composite z-score: 0.163
[3]
  z-score: 22.8 (active)
[4]
  z-score: 6.97 (inactive)
[5]
  z-score: 0.597 (inactive)
[6]
  z-score: 0.794 (inactive)
[7]
  z-score: 0.118
[8]
  z-score: -2.52 (inactive)
[9]
  z-score: -0.941 (inactive)
[10]
  z-score: -4.03
[11]
  z-score: -1.42
[12]
  z-score: 0.71
[13]
  z-score: -2.12
[14]
  z-score: -2.52
[15]
  z-score: -1.31
[16]
  z-score: -2.71
[17]
  z-score: 1.69 (inactive)
[18]
  z-score: -0.84
[19]
  z-score: -0.835
[20]
  z-score: 0.41 (inactive)

## C=C(CCCC)/C(=C/C[C@H](OC(C)=O)c1cccc(OCCO)c1)c1cc(C(=O)OC)ccc1OC
[1]
  z-score: 1.19 (inactive)
[2]
  composite z-score: -0.007
[3]
  z-score: 21 (active)
[4]
  z-score: 3.75 (inactive)
[5]
  z-score: 2.43 (inactive)
[6]
  z-score: 1.21 (inactive)
[7]
  z-score: -0.377
[8]
  z-score: 1.39 (inactive)
[9]
  z-score: 1.02 (inactive)
[10]
  z-score: -0.963
[11]
  z-score: 2.28
[12]
  z-score: 0.477
[13]
  z-score: 0.651
[14]
  z-score: -0.965
[15]
  z-score: -2.14
[16]
  z-score: 2.19
[17]
  z-score: 0.18 (inactive)
[18]
  z-score: -0.111
[19]
  z-score: 0.309
[20]
  z-score: 2.7 (inactive)

## COC(=O)[C@@H]1N=C(c2ccc(OCCCO)cc2)O[C@@H]1c1ccccc1CN=[N+]=[N-]
[1]
  z-score: 0.664 (inactive)
[2]
  composite z-score: 0.881
[3]
  z-score: 25 (active)
[4]
  z-score: 9.39 (active)
[5]
  z-score: -0.5 (inactive)
[6]
  z-score: 1.33 (inactive)
[7]
  z-score: -0.239
[8]
  z-score: -0.817 (inactive)
[9]
  z-score: 0.827 (inactive)
[10]
  z-score: 0.0949
[11]
  z-score: 0.432
[12]
  z-score: -0.446
[13]
  z-score: -0.198
[14]
  z-score: -0.329
[15]
  z-score: -0.717
[16]
  z-score: -1.07
[17]
  z-score: 1.43 (inactive)
[18]
  z-score: -0.16
[19]
  z-score: -0.741
[20]
  z-score: 1.07 (inactive)

## CCCC=C(CCC)[C@@H](NS(=O)(=O)c1ccc(Cl)cc1)c1ccccc1
[1]
  z-score: -2.04 (inactive)
[2]
  composite z-score: 0.345
[3]
  z-score: 1.02 (inactive)
[4]
  z-score: 0.1 (inactive)
[5]
  z-score: 1.16 (inactive)
[6]
  z-score: 0.814 (inactive)
[7]
  z-score: 0.717
[8]
  z-score: -1.64 (inactive)
[9]
  z-score: -3.24 (inactive)
[10]
  z-score: 1.59
[11]
  z-score: -1.61
[12]
  z-score: -0.224
[13]
  z-score: -1.42
[14]
  z-score: -1.18
[15]
  z-score: -3.77
[16]
  z-score: -3.69
[17]
  z-score: 0.0744 (inactive)
[18]
  z-score: -0.372
[19]
  z-score: -0.676
[20]
  z-score: 2.17 (inactive)

## CC(C)C[C@@H]1NC(=O)[C@H]2C[C@@H](C(=O)NCCCCCCNC(=O)CS)[C@@H](c3ccc(O)cc3)N2C1=O
[1]
  z-score: 0.13 (inactive)
[2]
  composite z-score: -0.0603
[3]
  z-score: 7.66 (inactive)
[4]
  z-score: 0.64 (inactive)
[5]
  z-score: 1.4 (inactive)
[6]
  z-score: -0.0166 (inactive)
[7]
  z-score: 0.795
[8]
  z-score: 1.64 (inactive)
[9]
  z-score: 0.633 (inactive)
[10]
  z-score: 0.755
[11]
  z-score: -0.889
[12]
  z-score: 0.197
[13]
  z-score: -0.301
[14]
  z-score: -0.397
[15]
  z-score: 0.266
[16]
  z-score: -1.74
[17]
  z-score: 0.193 (inactive)
[18]
  z-score: 0.486
[19]
  z-score: -5.59e-05
[20]
  z-score: 0.0225 (inactive)

## COC(=O)C(CC#Cc1ccc2c(c1)[C@]1(C(=O)N2)[C@H](c2ccc(O)cc2)N2[C@H](c3ccccc3)[C@H](c3ccccc3)OC(=O)[C@H]2[C@@H]1C(=O)N1CCc2cc(OC)c(OC)cc2C1)C(=O)OC
[1]
  z-score: -0.958 (inactive)
[2]
  composite z-score: 0.156
[3]
  z-score: 1.4 (inactive)
[4]
  z-score: 0.923 (inactive)
[5]
  z-score: 0.848 (inactive)
[6]
  z-score: 0.591 (inactive)
[7]
  z-score: -0.747
[8]
  z-score: 2.05 (inactive)
[9]
  z-score: 0.706 (inactive)
[10]
  z-score: 0.218
[11]
  z-score: -0.581
[12]
  z-score: -0.959
[13]
  z-score: -0.184
[14]
  z-score: -1.71
[15]
  z-score: -4.43
[16]
  z-score: -2.15
[17]
  z-score: 0.124 (inactive)
[18]
  z-score: -1.22
[19]
  z-score: -1.03
[20]
  z-score: -0.0149 (inactive)

## CC(C)[Si](C#CCCCC#N)(O[C@H](c1ccccc1)c1cn([C@H](C)c2ccccc2)nn1)C(C)C
[1]
  z-score: 1.03 (inactive)
[2]
  composite z-score: -0.0984
[3]
  z-score: 1.66 (inactive)
[4]
  z-score: 0.878 (inactive)
[5]
  z-score: 0.0478 (inactive)
[6]
  z-score: 0.211 (inactive)
[7]
  z-score: 0.147
[8]
  z-score: 1.19 (inactive)
[9]
  z-score: 0.406 (inactive)
[10]
  z-score: 0.255
[11]
  z-score: -1.38
[12]
  z-score: -0.348
[13]
  z-score: 0.571
[14]
  z-score: -0.057
[15]
  z-score: -2.68
[16]
  z-score: 6.54
[17]
  z-score: -0.289 (inactive)
[18]
  z-score: 0.0785
[19]
  z-score: -0.733
[20]
  z-score: 1.07 (inactive)

## CCCCC(=C=CC[C@@H](O)c1cccc(OCCO)c1)CCO
[1]
  z-score: 0.896 (inactive)
[2]
  composite z-score: -0.142
[3]
  z-score: 6.54 (inactive)
[4]
  z-score: 1.02 (inactive)
[5]
  z-score: 0.842 (inactive)
[6]
  z-score: 0.528 (inactive)
[7]
  z-score: 1.3
[8]
  z-score: -0.681 (inactive)
[9]
  z-score: -0.283 (inactive)
[10]
  z-score: -1.8
[11]
  z-score: 1.58
[12]
  z-score: -0.634
[13]
  z-score: 0.98
[14]
  z-score: 0.859
[15]
  z-score: 0.0922
[16]
  z-score: 0.416
[17]
  z-score: 1.27 (inactive)
[18]
  z-score: 0.044
[19]
  z-score: -1.09
[20]
  z-score: 1.06 (inactive)

## CCOC(=O)C1=C[C@@H](C(C)(C)C)N(S(=O)(=O)c2ccc(C)cc2)[C@H]1c1ccccc1Cl
[1]
  z-score: -1.29 (inactive)
[2]
  composite z-score: 0.208
[3]
  z-score: -0.747 (inactive)
[4]
  z-score: 0.627 (inactive)
[5]
  z-score: -0.775 (inactive)
[6]
  z-score: 0.193 (inactive)
[7]
  z-score: -0.535
[8]
  z-score: -1.54 (inactive)
[9]
  z-score: -0.44 (inactive)
[10]
  z-score: 0.1
[11]
  z-score: -0.917
[12]
  z-score: -1.16
[13]
  z-score: -1.81
[14]
  z-score: -0.991
[15]
  z-score: -1.2
[16]
  z-score: 3.95
[17]
  z-score: 0.147 (inactive)
[18]
  z-score: -0.822
[19]
  z-score: -0.863
[20]
  z-score: 0.772 (inactive)
